Screening data from PubChem.
Rows were chosen to be rich in hits. Some 1.2% of all compounds tested hit in one or more screens of this group.
TcdB GH inh = inhibitors of Clostridioides difficile toxin B glycohydrolase. P18177. 0.24% of 350,000 active. AID 652162. inhibition, % at 9.99 µM. TcdB glycohydrolase enzymatic assay, plate reader; in the data active = inhibition above about 10%
Target sequence (P18177 whole entry, looked up): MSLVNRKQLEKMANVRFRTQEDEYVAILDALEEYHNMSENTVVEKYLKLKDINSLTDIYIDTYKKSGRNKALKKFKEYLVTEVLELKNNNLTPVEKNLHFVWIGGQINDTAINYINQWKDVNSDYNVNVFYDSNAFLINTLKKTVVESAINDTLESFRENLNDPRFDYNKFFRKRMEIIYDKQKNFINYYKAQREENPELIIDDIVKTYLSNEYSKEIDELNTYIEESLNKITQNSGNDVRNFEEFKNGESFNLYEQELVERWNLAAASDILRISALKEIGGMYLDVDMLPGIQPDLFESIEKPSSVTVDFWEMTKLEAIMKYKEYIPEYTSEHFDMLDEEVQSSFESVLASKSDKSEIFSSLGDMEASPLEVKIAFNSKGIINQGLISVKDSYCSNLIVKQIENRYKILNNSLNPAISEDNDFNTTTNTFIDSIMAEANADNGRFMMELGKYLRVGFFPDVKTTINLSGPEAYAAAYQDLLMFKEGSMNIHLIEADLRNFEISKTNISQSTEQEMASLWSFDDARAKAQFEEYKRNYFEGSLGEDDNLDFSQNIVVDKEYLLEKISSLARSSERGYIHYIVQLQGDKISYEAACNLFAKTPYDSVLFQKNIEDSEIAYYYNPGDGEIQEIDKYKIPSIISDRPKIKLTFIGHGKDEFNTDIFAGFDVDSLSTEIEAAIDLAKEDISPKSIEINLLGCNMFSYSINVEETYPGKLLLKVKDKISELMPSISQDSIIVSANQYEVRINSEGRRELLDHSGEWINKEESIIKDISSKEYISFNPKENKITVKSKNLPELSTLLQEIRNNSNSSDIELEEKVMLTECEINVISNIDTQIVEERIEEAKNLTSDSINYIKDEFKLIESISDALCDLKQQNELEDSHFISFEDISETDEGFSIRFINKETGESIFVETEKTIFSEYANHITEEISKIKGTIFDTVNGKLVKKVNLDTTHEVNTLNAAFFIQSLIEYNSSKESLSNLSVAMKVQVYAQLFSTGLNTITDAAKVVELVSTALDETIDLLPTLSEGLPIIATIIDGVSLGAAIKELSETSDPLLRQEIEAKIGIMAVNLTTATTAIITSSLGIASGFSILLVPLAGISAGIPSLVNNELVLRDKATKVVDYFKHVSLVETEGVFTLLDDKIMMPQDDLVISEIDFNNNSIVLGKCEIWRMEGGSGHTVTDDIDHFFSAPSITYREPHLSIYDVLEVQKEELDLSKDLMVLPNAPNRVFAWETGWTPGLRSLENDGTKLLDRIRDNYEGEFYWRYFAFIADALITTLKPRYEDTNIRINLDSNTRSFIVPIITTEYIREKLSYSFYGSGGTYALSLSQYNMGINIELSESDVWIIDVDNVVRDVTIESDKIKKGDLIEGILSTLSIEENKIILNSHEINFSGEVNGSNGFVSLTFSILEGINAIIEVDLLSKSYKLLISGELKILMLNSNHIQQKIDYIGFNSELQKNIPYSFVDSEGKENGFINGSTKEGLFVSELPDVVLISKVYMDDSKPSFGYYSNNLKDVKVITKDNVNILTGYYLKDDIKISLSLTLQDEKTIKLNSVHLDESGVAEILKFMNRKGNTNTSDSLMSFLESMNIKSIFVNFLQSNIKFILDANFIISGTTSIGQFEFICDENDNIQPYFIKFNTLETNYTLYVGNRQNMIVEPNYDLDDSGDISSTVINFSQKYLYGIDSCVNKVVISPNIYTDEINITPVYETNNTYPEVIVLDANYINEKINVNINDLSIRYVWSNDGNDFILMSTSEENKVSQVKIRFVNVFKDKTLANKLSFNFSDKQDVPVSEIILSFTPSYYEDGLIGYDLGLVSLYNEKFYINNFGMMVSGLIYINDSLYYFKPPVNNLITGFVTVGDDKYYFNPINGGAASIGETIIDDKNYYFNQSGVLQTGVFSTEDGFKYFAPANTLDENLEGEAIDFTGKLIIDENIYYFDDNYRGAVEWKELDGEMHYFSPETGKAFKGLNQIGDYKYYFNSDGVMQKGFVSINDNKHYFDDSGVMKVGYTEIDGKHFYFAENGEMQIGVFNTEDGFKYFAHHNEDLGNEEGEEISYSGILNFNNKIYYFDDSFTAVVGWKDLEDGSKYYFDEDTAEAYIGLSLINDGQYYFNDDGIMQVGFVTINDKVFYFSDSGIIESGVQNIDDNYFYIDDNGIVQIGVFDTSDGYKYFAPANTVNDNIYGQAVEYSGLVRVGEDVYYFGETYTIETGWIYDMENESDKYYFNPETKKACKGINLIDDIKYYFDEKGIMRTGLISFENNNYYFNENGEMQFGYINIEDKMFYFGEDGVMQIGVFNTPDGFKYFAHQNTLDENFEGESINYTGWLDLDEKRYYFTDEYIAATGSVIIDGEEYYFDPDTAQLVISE
Sa ugtP lethal = kills S. aureus RN4220 lacking UgtP; 0.54% of 330,000 active; S. aureus RN4220 ugtP deletion, OD600 growth, 16 h; growth inhibition, % (no concentration beside the values); in the data active = growth inhibition above about 68%;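 note: plate controls were untreated wells for no effect and antibiotic for full effect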
RN4220 kill = S. aureus RN4220 growth inhibition; AID 1259311; 0.33% of 330,000 active; inhibition, % (test concentration not listed); OD600, 16 h; in the data active = inhibition above about 85%;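 note: plate controls were untreated cells for no effect and reference antibiotic for full effect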
PrP UTR inh = inhibition of PrP 5' UTR reporter expression; cell-based PrP 5' UTR mRNA reporter, plate reader; inhibition, % (concentration not given with the values); 0.35% of 340,000 active; AID 488862; in the data active = inhibition above about 52%; note: 0 = median of the neutral control wells
PfHsp40 yeast = compounds rescuing yeast from Plasmodium falciparum HSP40 toxicity | S. cerevisiae expressing PfHsp40, growth rescue, ATP luminescence | AID 504582 | 0.68% of 340,000 active | growth rescue, % at 12.5 µM; in the data active = growth rescue above about 28%, passing the limit was not always enough; inconclusive = no clear call, values can overlap the other calls;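 note: yeast W303a lacking pdr1 and pdr3 grown in galactose medium; growth measured after three days at 30 °C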
* hit, by the source's call; ? = inconclusive; / = no result given.

SMILES | TcdB GH inh | Sa ugtP lethal | RN4220 kill | PrP UTR inh | PfHsp40 yeast
Nc1ccc(CC2=NCCN2)cc1 | -0.9 | 6.1 | 1.8 | -20.3 | 34.5*
COc1ccc(NC(=O)CN2CCN(CC(=O)Nc3ccc(F)cc3F)CC2)cc1 | 0.4 | 8.0 | 5.8 | -20.8 | 43.9*
Cn1c(SCc2ccccc2)nc(N)c(N=O)c1=O | 0.3 | 95.1* | -3.6 | / | /
CCOc1cccc(C(=O)NC(=S)Nc2ccccc2)c1 | 1.5 | -4.9 | 4.3 | -72.8 | 0.6
CN(C)C(=O)C[C@@H]1CC[C@H](NS(=O)(=O)c2ccccc2)[C@@H](CO)O1 | -7.6 | / | / | / | /
Cc1ccc(-c2nc(-c3ccccc3)no2)c(Cl)c1 | 0.8 | 11.3 | 0.3 | 64.8* | -1.0
Cc1ccc(C(=O)N(Cc2nnc(-c3ccccc3Cl)o2)C2CC2)o1 | 2.7 | / | / | / | /
C=C(C)C(=O)Oc1ccc(N=Nc2ccc(C)cc2)ccc1=O | 1.7 | 99.7* | 0.4 | / | /
COc1cc(NC(=O)COC(=O)CNC(=O)c2ccc(C)cc2)c(C)cc1[N+](=O)[O-] | 0.5 | 1.2 | 0.5 | -9.5 | 86.4*
CN(C)C(=O)C[C@H]1CC[C@H]2[C@H](COc3ccc(NC(=O)C4CCC4)cc3C(=O)N2C)O1 | 0.3 | / | / | / | /
Oc1ccc(/C=N/Nc2nc(N3CCCC3)nc(N3CCCC3)n2)cc1O | 21.0* | / | / | -20.6 | 2.5
CCCCNc1c(-c2ccc(SC(C)CC)cc2)nc2cnccn12 (stereo not drawn) | / | / | / | -7.6 | 860.1*
COc1cc(-c2ccc(=O)[nH]n2)ccc1OC(F)F | 1.2 | 8.7 | 6.9 | 34.8 | 42.7*
CN(C)[C@@H]1C(=O)C(C(N)=O)=C(O)[C@@]2(O)C(=O)C3=C(O)c4c(O)cccc4[C@@](C)(O)[C@H]3[C@H](O)[C@@H]12 | -2.4 | / | / | -8.4 | 21.8
O=C(Nc1cccc(Cl)c1)C1=Cc2cc(Cl)ccc2OC1 | / | 21.6 | 14.6 | -10.6 | ?
CC(=O)OCC1=C(C(=O)O)N2C(=O)[C@@H](NC(=O)CSc3ccncc3)[C@H]2SC1 | -0.2 | 99.3* | 99.7* | -8.8 | -0.5
Cc1cc(=O)n(-c2ccc(O)cc2)[nH]1 | / | 82.2* | 18.2 | -16.1 | 0.0
O=C(NC1CC1)C1=CC(c2ccccc2)CC(OCCCCO)O1 (stereo not drawn) | / | -1.0 | 3.3 | / | /
CCN(CC)C(=O)c1ccc(/C=C/c2c[nH]c3ccccc23)[n+](C)c1 | / | 1.9 | 4.9 | -19.3 | -0.3
Cc1nn(-c2ccccc2)c(C)c1/C=N/NC(=O)c1cc(-c2ccc(Br)s2)[nH]n1 | / | / | / | -12.5 | -2.2
COc1ccc(-c2ccnc(SCC(=O)N3CCN(c4ccccc4)CC3)n2)cc1 | -0.2 | -8.9 | 3.3 | -9.2 | 104.5*
Cc1csc(NC(=O)C(C)Oc2ccc(Cl)cc2C)n1 (stereo not drawn) | 1.9 | -3.0 | -7.8 | -9.9 | 60.4*
Cc1ccc(O)c(C2=NNC(c3ccc(Cl)cc3)C2)c1 (stereo not drawn) | 0.3 | 16.6 | 28.3 | -45.9 | ?
COc1c(O)ccc(C=NNC(=O)c2ccc3c(c2)OCO3)c1[N+](=O)[O-] | / | 13.5 | 7.5 | / | /
Cc1ccc(CNCCCn2cnc(C(=O)Nc3ccc(C)c(C)c3)n2)o1 | 13.8* | / | / | -11.8 | 0.0
SMILES | TcdB GH inh | Sa ugtP lethal | RN4220 kill | PrP UTR inh | PfHsp40 yeast
C[C@@H]1CN([C@@H](C)CO)C(=O)c2cc(/C=C/c3ccccc3)cnc2O[C@@H]1CN(C)Cc1cccc(C(=O)O)c1 | 0.3 | / | / | / | /
O=C(OCc1ccccc1)N1CCC2CC1c1c(Cl)cccc12 (stereo not drawn) | 0.7 | 9.0 | 11.1 | -9.8 | 31.8*
c1ccc(-c2cc3ccccc3[nH]2)cc1 | 0.5 | 0.2 | -0.5 | -65.4 | 4.0
c1ccc(Cc2nnc3n2N=C(c2ccccc2)CS3)cc1 | 15.7* | 7.4 | 11.4 | -9.1 | -1.2
CCCNC(=O)C[C@@H]1C[C@@H]2c3cc(NS(C)(=O)=O)ccc3O[C@@H]2[C@H](CO)O1 | -0.4 | / | / | / | /
Cc1ccccc1Oc1nc(-c2ccccn2)nc2ccccc12 | 2.1 | 9.3 | 7.5 | -43.4 | 244.6*
Cc1ccc(-n2nnnc2-c2ccccc2)cc1 | -1.6 | 0.6 | 1.4 | -24.7 | 2.6
Oc1cccc(/C=C/c2ccc3cccc(O)c3n2)c1 | 0.6 | -5.0 | 1.8 | -86.2 | 1.4
CCCCOc1ccc(C(=O)NCCC(=O)NCCCC(=O)OCC)cc1 | 0.6 | -4.0 | 1.8 | -9.8 | 0.0
Clc1ccc(CO/N=C/c2cccs2)cc1 | -10.0 | / | / | -29.4 | 0.2
O=C(Nc1nnc(-c2ccco2)o1)C1CC1 | 10.0* | -5.5 | 1.2 | 1.9 | -1.1
CC(=O)OC1CC[C@@]2(C)C(=CCC3C4CCC(C(C)=O)[C@@]4(C)CCC32)C1 (stereo partly drawn) | / | 22.2 | 1.1 | / | /
CCCCCCCCN1[C@@H](CC(=O)OCC)c2ccc(C(F)(F)F)cc2S1(=O)=O | 1.4 | / | / | -23.4 | 38.0*
CCOC(=O)N1CCC(c2cc(=O)n3[nH]c(-c4ccccc4)cc3n2)CC1 | 24.4* | 0.6 | -0.2 | -4.1 | -0.5
CCCCCCCCCCCCN1C(CC(=O)O)c2cc(F)ccc2S1(=O)=O (stereo not drawn) | / | 21.0 | 6.9 | / | /
Cc1c(Cl)cccc1NC(=O)CCC(=O)NN=Cc1ccco1 | / | 4.7 | 0.8 | / | /
O=Cc1ccc(Oc2cc(-c3ccccc3)nc(-c3ccccc3)n2)cc1 | / | 100.5* | 69.1 | -0.9 | -0.3
O=C(CON=Cc1ccc(OC(F)F)cc1)N1CCc2ccccc21 | / | -0.2 | -2.6 | / | /
Cc1noc(C)c1S(=O)(=O)N(C)C[C@H]1OCCCC[C@H](C)Oc2ccc(NC(=O)NC(C)C)cc2C(=O)N([C@@H](C)CO)C[C@@H]1C | 0.3 | / | / | / | /
CC(=O)Nc1ccc(Oc2nc(-c3ccccn3)nc3ccccc23)cc1 | 28.2* | 0.9 | 7.9 | -52.0 | -0.8
C=CC[C@@H](CC(=O)N(CCO)Cc1ccccc1)C(=O)NC[C@@H](OC(=O)[C@@H](CC=C)CC(=O)OC(C)(C)C)c1ccccc1 | 10.6* | / | / | -48.1 | 11.2
O=NN(CCc1ccncc1)c1ccc(OCc2ccccc2)cc1 | 0.7 | 6.7 | 18.8 | -27.5 | 387.7*
COc1ccc(C(=O)CC(=O)c2ccc(F)cc2)cc1 | 1.4 | 3.1 | 3.0 | / | /
